Test results from PubChem BioAssay (NCATS).
Records with an inconclusive call do not appear. Calls of active or inactive are those of the source. Calls come from the whole dose curve.

How the values were obtained:
[1] = Primary qHTS for inhibitors of SARS-S pseudo-typed particle cell entry (AID 1479145); note: nearly all actives have a fitted effect of over 45% in size; for activity change, negative = inhibition: series mostly up to about 57 µM
[2] = Primary qHTS for Huh7 cytotoxicity: counterscreen for inhibitors of MERS-S pseudotyped particle cell entry (AID 1479147)
[3] = Primary qHTS for inhibitors of MERS-S pseudo-typed particle cell entry (AID 1479149); note: nearly all actives have a fitted effect of over 60% in size; for activity change, negative = inhibition: series mostly up to about 57 µM
[4] = Primary qHTS for Vero E6 cytotoxicity: counterscreen for inhibitors of SARS-S pseudo-typed particle cell entry (AID 1479150)
% is set by controls: 0 for no effect and ±100 for the full control effect.

CCCCNc1cc(C(=O)O)cc(S(N)(=O)=O)c1Oc1ccccc1
inactive: Potency [1] | Potency [2] | Potency [3] | Potency [4]

NC(N)=NCCC[C@H](N)C(=O)O
inactive: activity change, negative = inhibition [1] -24.6% [at 5.34 µM] | outcome [2] inactive [at 5.34 µM] | outcome [3] inactive [at 5.34 µM] | activity change, negative = cytotoxicity [4] 0.575% [at 5.34 µM]

CC(C)NCCCC1(C(N)=O)c2ccccc2-c2ccccc21
inactive: Potency [1] | Potency [2] | Potency [3] | Potency [4]

CC[C@H](NC(C)C)[C@H](O)c1ccc(O)c2[nH]c(=O)ccc12
inactive: Potency [1] | Potency [2] | Potency [3] | Potency [4]

CC(C)C(=O)OCc1cccc(OC(=O)[C@@H]2N3C(=O)[C@@H](NC(=O)Cc4ccccc4)[C@H]3SC2(C)C)c1
inactive: Potency [1] | Potency [2] | Potency [3] | Potency [4]

CN(C)CCN(Cc1cccs1)c1ccccn1
inactive: Potency [1] | Potency [2] | Potency [3] | Potency [4]

NC(CSCC(=O)O)C(=O)O (stereo unspecified)
inactive: Potency [1] | Potency [2] | Potency [3] | Potency [4]

CNC(=O)Oc1ccc2c(c1)[C@]1(C)CCN(C)[C@@H]1N2C
inactive: Potency [1] | Potency [2] | Potency [3] | Potency [4]

Cc1ccc(=O)n(-c2ccccc2)c1
inactive: Potency [1] | Potency [2] | Potency [3] | Potency [4]

OC(CCN1CCCCC1)(c1ccccc1)C1CC2C=CC1C2 (stereo unspecified)
inactive: Potency [1] | Potency [2] | Potency [3] | Potency [4]

O=C(O)CCC(=O)Nc1ccc(S(=O)(=O)Nc2nccs2)cc1
inactive: Potency [1] | Potency [2] | Potency [3] | Potency [4]

CC1(C)O[C@@H]2C[C@H]3[C@@H]4C[C@H](F)C5=CC(=O)CC[C@]5(C)[C@H]4[C@@H](O)C[C@]3(C)[C@]2(C(=O)CO)O1
inactive: Potency [1] | Potency [2] | Potency [3] | Potency [4]

CC(=O)OCC(=O)[C@@]1(O)CCC2C3CCC4=CC(=O)CC[C@]4(C)C3[C@@H](O)C[C@@]21C (stereo partly specified)
inactive: Potency [1] | Potency [2] | Potency [3] | Potency [4]

C[C@H]1C[C@H]2[C@@H]3CCC4=CC(=O)C=C[C@]4(C)[C@H]3C(=O)C[C@]2(C)[C@@]1(O)C(=O)CO
inactive: Potency [1] | Potency [2] | Potency [3] | Potency [4]

Cc1cccc(N(C)C(=S)Oc2ccc3ccccc3c2)c1
inactive: Potency [1] | Potency [2] | Potency [3] | Potency [4]

O=C(O)CCc1nc(-c2ccccc2)c(-c2ccccc2)o1
inactive: Potency [1] | Potency [2] | Potency [3] | Potency [4]

N[C@H]1CN(c2c(F)cc3c(=O)c(C(=O)O)cn(C4C[C@@H]4F)c3c2Cl)CC12CC2 (stereo partly specified)
inactive: Potency [1] | Potency [2] | Potency [3] | Potency [4]

Nc1ccc(C(=O)NCC(=O)O)cc1
inactive: Potency [1] | Potency [2] | Potency [3] | Potency [4]

CCN(CC)C(=O)N1CCN(C)CC1
inactive: Potency [1] | Potency [2] | Potency [3] | Potency [4]
